# In PubChem BioAssay (NCATS):
# Values without a mark were called inactive. For part of these data: Potency and affinity values are given separately. The source made the active and inactive calls. How the calls were made is not given here.
# Tests used:
# [1] = Ebola virus entry assay, green fluorescence channel
# [2] = Ebola virus entry assay, blue channel fluorescence
# [3] = Ebola virus entry assay, ratio channel
# [4] = Ebola virus entry assay, reporter ratio channel; Channel type: primary
# Wherever efficacy is given: 0% is about no effect.
Structure (SMILES),efficacy [1],AC50 [2],AC50 [3],AC50 [4],outcome [2],outcome [3],outcome [4]
C[C@H]1[C@H]2CC[C@H]3[C@@H]4CC=C5C[C@@H](N(C)C)CC[C@]5(C)[C@H]4CC[C@]23CN1C,108%,10 µM (active),10 µM (active),10 µM (active),–,–,–
CCN(CC)CCOc1ccc(C(O)(Cc2ccc(Cl)cc2)c2ccc(C)cc2)cc1 (stereo not drawn),-145%,2.51 µM (active),1.78 µM (active),1.78 µM (active),–,–,–
CCCCCCOC(=O)NC(=N)c1ccc(NCc2nc3cc(C(=O)N(CCC(=O)OCC)c4ccccn4)ccc3n2C)cc1,128%,3.55 µM (active),3.16 µM (active),3.16 µM (active),–,–,–
CN(C)CCn1nnnc1SCC1=C(C(=O)O)N2C(=O)[C@@H](NC(=O)Cc3csc(N)n3)[C@H]2SC1,40.8%,17.8 µM (active),28.2 µM (active),28.2 µM (active),–,–,–
Clc1ccc(C(Cn2ccnc2)OCc2c(Cl)cccc2Cl)c(Cl)c1 (stereo not drawn),-112%,14.1 µM (active),8.91 µM (active),8.91 µM (active),–,–,–
Nc1c2c(nc3ccccc13)CCCC2,49.8%,31.6 µM (active),31.6 µM (active),31.6 µM (active),–,–,–
c1ccc(C(O[C@H]2CCCN(CCc3ccc4c(c3)OCO4)C2)c2ccccc2)cc1,57.8%,28.2 µM (active),25.1 µM (active),25.1 µM (active),–,–,–
C[C@H]1O[C@@H](O[C@H]2CC[C@@]3(C)[C@H](CC[C@@H]4[C@@H]3C[C@@H](O)[C@]3(C)[C@@H](C5=CC(=O)OC5)CC[C@]43O)C2)C[C@H](O)[C@@H]1O[C@H]1C[C@H](O)[C@H](O[C@H]2C[C@H](O)[C@H](O[C@@H]3O[C@H](CO)[C@@H](O)[C@H](O)[C@H]3O)[C@@H](C)O2)[C@@H](C)O1,-58.9%,1.58 µM (active),0.891 µM (active),0.891 µM (active),–,–,–
C[n+]1cc2c3c(ccc2c2ccc4cc5c(cc4c21)OCO5)OCO3,-149%,17.8 µM (active),17.8 µM (active),17.8 µM (active),–,–,–
CN(C)CCN(Cc1ccc(Cl)cc1)c1ccccn1,58.3%,17.8 µM (active),14.1 µM (active),14.1 µM (active),–,–,–
Cc1ccc2c(c1)c1c3n2CCNC3CCC1 (stereo not drawn),68.3%,28.2 µM (active),28.2 µM (active),28.2 µM (active),–,–,–
O=C1NCN(c2ccccc2)C12CCN(CCCC(c1ccc(F)cc1)c1ccc(F)cc1)CC2,83.4%,1.41 µM (active),1.26 µM (active),1.26 µM (active),–,–,–
CCCN(CCC)C(=O)C(CCC(=O)OCCCN1CCN(CCOC(=O)Cc2c(C)n(C(=O)c3ccc(Cl)cc3)c3ccc(OC)cc23)CC1)NC(=O)c1ccccc1 (stereo not drawn),156%,6.31 µM (active),5.62 µM (active),5.62 µM (active),–,–,–
CN(C)[C@@H]1C(=O)C(C(=O)NCN2CCCC2)=C(O)[C@@]2(O)C(=O)C3=C(O)c4c(O)cccc4[C@@](C)(O)C3C[C@@H]12 (stereo partly drawn),145%,11.2 µM (active),11.2 µM (active),11.2 µM (active),–,–,–
COc1ccc(-c2cc(C(F)F)nn2-c2ccc(S(N)(=O)=O)cc2)cc1F,77%,25.1 µM (active),14.1 µM (active),14.1 µM (active),–,–,–
C[C@@H](C1=C(CCN(C)C)Cc2ccccc21)c1ccccn1,89%,12.6 µM (active),10 µM (active),10 µM (active),–,–,–
O=C(Nc1ccc(Cl)cc1)Nc1ccc(Cl)c(C(F)(F)F)c1,-174%,28.2 µM (active),8.91 µM (active),8.91 µM (active),–,–,–
CCCCN(CCCC)CC(O)c1cc(Cl)cc2c1-c1ccc(Cl)cc1/C2=C/c1ccc(Cl)cc1 (stereo not drawn),120%,39.8 µM (active),39.8 µM (active),39.8 µM (active),–,–,–
CC(=O)NC(Cc1ccccc1)C(=O)O (stereo not drawn),29.9%,–,–,–,inactive,inactive,inactive

Structure (SMILES),efficacy [1],AC50 [2],AC50 [3],AC50 [4],outcome [2],outcome [3],outcome [4]
Cc1nc2sccn2c(=O)c1CCN1CCC(=C(c2ccc(F)cc2)c2ccc(F)cc2)CC1,82.1%,17.8 µM (active),15.8 µM (active),15.8 µM (active),–,–,–
C#CCN(C)CCCOc1ccc(Cl)cc1Cl,-19.7%,39.8 µM (active),–,39.8 µM (active),–,inactive,–
C[C@@H]1C[C@H]2[C@@H]3CCC4=CC(=O)C=C[C@]4(C)[C@@]3(Cl)[C@@H](O)C[C@]2(C)[C@@]1(OC(=O)c1ccco1)C(=O)CCl,39.8%,25.1 µM (active),10 µM (active),10 µM (active),–,–,–
Cc1ccc(/C(=C\CN2CCCC2)c2ccccn2)cc1,48.9%,31.6 µM (active),28.2 µM (active),28.2 µM (active),–,–,–
CCOC(=O)COc1ccc2c(C)c(CCN(CC)CC)c(=O)oc2c1Cl,158%,28.2 µM (active),25.1 µM (active),25.1 µM (active),–,–,–
CCCCCCCCCCCCCCCCCCNC(=O)OC1CCN(C(=O)OC[C@H](COC(=O)N(Cc2cccc[n+]2CC)C(=O)c2ccccc2OC)OC)CC1,-117%,39.8 µM (active),–,–,–,inactive,inactive
O=C(c1cc(O)c(O)c(O)c1)c1ccc(O)c(O)c1O,38.9%,1.78 µM (active),1.78 µM (active),1.78 µM (active),–,–,–
Cc1cccc(CN2CCN(C(c3ccccc3)c3ccc(Cl)cc3)CC2)c1 (stereo not drawn),38.6%,22.4 µM (active),22.4 µM (active),22.4 µM (active),–,–,–
CN1CCN(CCCN2c3ccccc3Sc3ccc(S(=O)(=O)N(C)C)cc32)CC1,146%,2.51 µM (active),2.24 µM (active),2.24 µM (active),–,–,–
Cc1cc(C(C)(C)C)c(O)c(C)c1CC1=NCCN1,52%,39.8 µM (active),–,39.8 µM (active),–,inactive,–
CC(C)(C)c1ccc(C(O)CCCN2CCC(C(O)(c3ccccc3)c3ccccc3)CC2)cc1 (stereo not drawn),59%,1.41 µM (active),0.891 µM (active),0.891 µM (active),–,–,–
CCCCCCCCCCCCCCCC[N+](C)(C)CCN(Cc1ccc(OC)cc1)c1ncccn1,-93.3%,39.8 µM (active),–,39.8 µM (active),–,inactive,–
CN(C)c1ccc(C(=C2C=CC(=[N+](C)C)C=C2)c2ccc(N(C)C)cc2)cc1,-158%,5.01 µM (active),3.55 µM (active),3.55 µM (active),–,–,–
[O-][n+]1ccccc1SSc1cccc[n+]1[O-],40.7%,1.26 µM (active),1.26 µM (active),1.26 µM (active),–,–,–
CCOc1ccccc1O[C@H](c1ccccc1)[C@H]1CNCCO1,89.3%,14.1 µM (active),15.8 µM (active),15.8 µM (active),–,–,–
O[C@@H](COc1cccc2ncccc12)CN1CCN(C2c3ccccc3[C@@H]3[C@H](c4ccccc42)C3(F)F)CC1 (stereo partly drawn),34.8%,10 µM (active),10 µM (active),10 µM (active),–,–,–
CCCCCCCCCCCC[N+](C)(C)Cc1ccccc1,-253%,22.4 µM (active),2.51 µM (active),2.51 µM (active),–,–,–
CN(C)C/C=C(/c1ccc(Br)cc1)c1cccnc1,51.4%,39.8 µM (active),–,35.5 µM (active),–,inactive,–
Cc1cc(O)c(C(C)C)cc1Cl,-25.5%,35.5 µM (active),–,–,–,inactive,inactive

Structure (SMILES),efficacy [1],AC50 [2],AC50 [3],AC50 [4],outcome [2],outcome [3],outcome [4]
COC1=C(OC)C(=O)C(CCCCCCCCCCO)=C(C)C1=O,52%,–,–,–,inactive,inactive,inactive
O=C1[C@H]2CCCC[C@H]2C(=O)N1CCCCN1CCN(c2nsc3ccccc23)CC1,104%,20 µM (active),17.8 µM (active),17.8 µM (active),–,–,–
c1ccc(CN(CC2=NCCN2)c2ccccc2)cc1,60.7%,39.8 µM (active),–,39.8 µM (active),–,inactive,–
CCN(CC)CCCN(c1ccccc1)C1Cc2ccccc2C1,47.4%,3.55 µM (active),3.55 µM (active),3.55 µM (active),–,–,–
CN1CCN(C2Cc3ccccc3Sc3ccc(Cl)cc32)CC1 (stereo not drawn),95.7%,5.01 µM (active),5.01 µM (active),5.01 µM (active),–,–,–
CN(C)CCCN1c2ccccc2Sc2ccccc21,62.9%,5.62 µM (active),5.01 µM (active),5.01 µM (active),–,–,–
COc1cc(N)c(Cl)cc1C(=O)NC1CCN(CCCOc2ccc(F)cc2)CC1OC (stereo not drawn),45%,25.1 µM (active),15.8 µM (active),15.8 µM (active),–,–,–
CCCCC[C@H](O)C=C[C@H]1[C@H](O)CC(=O)[C@H]1CC=CCCCC(=O)O,75.7%,8.91 µM (active),7.08 µM (active),7.08 µM (active),–,–,–
Oc1c(Cl)cc(Cl)c2cccnc12,73.4%,39.8 µM (active),–,39.8 µM (active),–,inactive,–
CN(C)c1ccc(C(=C2C=CC(=[N+](C)C)C=C2)c2ccccc2)cc1,-236%,0.891 µM (active),0.708 µM (active),0.708 µM (active),–,–,–
CC(C(O)c1ccc(O)cc1)N1CCC(Cc2ccccc2)CC1 (stereo not drawn),92.8%,17.8 µM (active),28.2 µM (active),28.2 µM (active),–,–,–
COCC(=O)O[C@]1(CCN(C)CCCc2nc3ccccc3[nH]2)CCc2cc(F)ccc2[C@@H]1C(C)C,-180%,2.24 µM (active),2.24 µM (active),2.24 µM (active),–,–,–
Cc1nc(C2CCCCC2)c(-c2ccc(S(N)(=O)=O)c(F)c2)o1,44.4%,39.8 µM (active),31.6 µM (active),31.6 µM (active),–,–,–
CN1CCCCC1CCN1c2ccccc2Sc2ccc(S(C)=O)cc21 (stereo not drawn),68.6%,7.08 µM (active),7.94 µM (active),7.94 µM (active),–,–,–
COc1cccc2c1C(=O)c1c(O)c3c(c(O)c1C2=O)C[C@@](O)(C(C)=O)C[C@@H]3O[C@H]1C[C@H](N)[C@H](O)[C@H](C)O1,54.5%,5.01 µM (active),5.01 µM (active),5.01 µM (active),–,–,–
Clc1ccc(Cn2c(CN3CCCC3)nc3ccccc32)cc1,99.2%,28.2 µM (active),22.4 µM (active),22.4 µM (active),–,–,–
CN(C)CC/C=C1\c2ccccc2Sc2ccc(Cl)cc21,-98.3%,3.16 µM (active),3.16 µM (active),3.16 µM (active),–,–,–
CC1CCCCN1CCCOC(=O)c1ccc(OC2CCCCC2)cc1 (stereo not drawn),86.1%,8.91 µM (active),7.94 µM (active),7.94 µM (active),–,–,–
Nc1ccc2cc3ccc(N)cc3nc2c1,154%,39.8 µM (active),39.8 µM (active),39.8 µM (active),–,–,–
